KLF5 inh: KLF5 expression inhibitors, primary screen, DLD-1 cells, luminescence; inhibition, % at 5 µM; AID 1700, 2009; DLD-1 KLF5 promoter-luciferase reporter; hit rate 0.23% among 290,000;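 active means inhibition above a per-plate limit of that plate's mean compound inhibition plus 3 SD, cut at about 60% in these data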;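 further: 0% = DMSO wells and 100% = LY294002 at 200 µM; higher means less KLF5 promoter-driven luciferase light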
APP 5UTR inh: inhibitors of APP translation via 5'UTR reporter, primary screen, APP 5'UTR luciferase, SH-SY5Y cells. SH-SY5Y APP 5'UTR-luciferase reporter, luminescence. inhibition, % at 2 µM. hit rate 0.82% among 190,000;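 active means inhibition above a set limit, derived from the sample mean plus 3 SD, cut at about 45% in these data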
Ba/F3 V617F tox: reduced viability of JAK2V617F-dependent Ba/F3 cells, primary screen, JAK2V617F inhibitor project, cell-based, Ba/F3 EpoR-JAK2V617F, luminescence. ATP luminescence. hit rate 1.1% among 220,000. inhibition, % at 5.6 µM;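 active means inhibition above the campaign mean plus 3 SD over all tested compounds, cut at about 24% in these data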;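 further: cytokine-independent growth of Ba/F3 cells driven by EpoR plus mutant JAK2; 0% = DMSO-treated cells and 100% = JAK inhibitor I control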
IEC-6 tox: cytotoxicity in IEC-6 intestinal epithelial cells, primary screen, cytotoxicity control for KLF5 inhibitor project, cell-based, luminescence; IEC-6 cytotoxicity, luminescence viability; inhibition, % at 5 µM; hit rate 0.78% among 290,000; AID 1825, 2009; in the data active means inhibition above about 22%;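 further: 0% = plate median of test compound wells and 100% = cytotoxic reference compound wells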
BaF3 tox: parental Ba/F3 cell viability inhibition, counter-screen for JAK2V617F inhibitor project, murine pro-B, CellTiter-Glo luminescence; inhibition, % at 5.6 µM; AID 1486, 2009; CellTiter-Glo ATP luminescence; hit rate 1.1% among 220,000;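 active means inhibition above a per-campaign cutoff, the mean inhibition of all tested compounds plus 3 SD, cut at about 27% in these data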;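 further: 0% = DMSO wells and 100% = JAK Inhibitor I control wells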
BaF3 tox 2: parental Ba/F3 cell viability inhibition, counter-screen for JAK2V617F inhibitor project, murine pro-B, CellTiter-Glo luminescence; inhibition, % at 5.6 µM; hit rate 31% among 580; shares compounds with Ba/F3 V617F tox; AID 1520, 2009; cells kept alive by added IL-3;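 active means cell growth inhibition above the hit limit set in the earlier mutant JAK2 cell screen, cut at about 27% in these data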;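 further: plate controls were DMSO-treated cells for no effect and JAK Inhibitor I control wells for full effect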
JAK2V617F confrm: viability loss in Ba/F3 EpoR-JAK2V617F cells, confirmation, JAK2V617F inhibitor project, cell-based, luminescence, triplicate; shares compounds with Ba/F3 V617F tox; CellTiter-Glo luminescence; inhibition, % at 5.6 µM; hit rate 66% among 580; AID 1521, 2009;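 active means mean inhibition above the hit cutoff derived in the earlier primary screen, cut at about 25% in these data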;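 further: 0% = DMSO-treated cells and 100% = JAK inhibitor I control wells; higher means lower luminescence from reduced cell ATP and viability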
* = called active by the depositor; / = no result shown. Rows were chosen to be rich in hits. Some 1.8% of all compounds tested hit in one or more screens of this group.

SMILES	KLF5 inh	APP 5UTR inh	Ba/F3 V617F tox	IEC-6 tox	BaF3 tox	BaF3 tox 2	JAK2V617F confrm
O=C(CCl)N=c1sccn1Cc1ccc(Cl)cc1Cl	-23	8	101*	99*	-10	21	99*
CC1(C)Cc2nc3sc4c(SCC(=O)NCc5ccco5)ncnc4c3cc2CO1	-7	-12	72*	13	25	62*	90*
CCCCCCN1C=CC(=C2C(=O)c3ccccc3C2=O)C=C1	-92	-48	5	5	11	/	/
COc1ccc(CCNC(=O)CCNC(=O)c2ccco2)cc1	-7	/	/	5	/	/	/
COC(=O)COc1cccc2c(=O)n(CC(=O)NCc3ccc(F)cc3)ccc12	29	73*	74*	5	8	21	86*
O=C(NC12CC3CC(CC(C3)C1)C2)c1cccnc1Cl	-42	/	/	0	/	/	/
COc1ccc(NC(=O)/C(C#N)=C\c2cc(C)n(-c3ccc4c(c3)OCO4)c2C)cc1	-10	7	30*	5	5	73*	93*
COCCNC(=O)c1cc2c(=O)n3cccc(C)c3nc2n(Cc2ccncc2)c1=N	-25	-2	2	0	9	/	/
CCOC(=O)CC1(NC(=O)C2CCC(=O)N(Cc3ccccc3F)C2)CCCCC1 (stereo unspecified)	-23	/	/	0	/	/	/
Cc1ccc(S(=O)(=O)N2CCC(C(=O)N[C@@H](C)C(=O)Nc3ccc4c(c3)OCO4)CC2)cc1	-23	/	43*	2	7	0	6
CCCCn1c(=N)n(CC(=O)c2ccc(Br)s2)c2ccccc21	10	/	71*	-1	-4	6	60*
CC(=O)OCCN1CCN(C(=O)CN2C(=O)NC(c3ccccc3)(c3ccccc3)C2=O)CC1	-9	/	/	0	/	/	/
Cc1nc2ccccc2c(=O)n1/N=C/c1ccccc1	-3	-12	-6	5	-3	/	/
CC1=CC(C)(C)Nc2ccc(OC(=O)c3ccco3)cc21	-12	37	43*	-4	0	37*	83*
CC(=O)n1cc(N(C(=O)CCl)c2ccc([N+](=O)[O-])cc2)c2ccccc21	-14	/	63*	-1	20	46*	100*
Cc1ccc(S(=O)(=O)Nc2ccccc2C(=O)N2CCCCCC2)cc1	-35	/	/	-6	/	/	/
Cc1cc(NC(=O)CC2Oc3ccccc3NC2=O)ccc1Br (stereo unspecified)	-8	/	/	1	/	/	/
Cc1cc2ccccn2c1C(=O)c1ccc([N+](=O)[O-])o1	-10	54*	27*	2	0	-7	42*
Oc1ccc(-c2nc3ccc4ccccc4c3c3c2CCC3)cc1O	-33	1	63*	1	3	53*	97*
CCOc1ccc(NC2=NC(C)(C)N=C(N)N2)cc1	-9	-2	41*	-2	26	83*	93*
CN(C)CCCN(Cc1ccccc1)C(=S)Nc1ccc(SC(F)F)cc1	7	7	36*	2	18	25	45*
Cc1ccc(N/C(=C\C(=O)c2ccccc2)C(=O)O)cc1	-12	-60	40*	13	9	-3	-1
COC1CCCN(Cc2c(C(=O)N3CCN(C4CCCCC4)CC3)nc3ccccn23)C1 (stereo unspecified)	-26	/	/	0	/	/	/
CCCOc1ccccc1C1C(C(=O)OC)=CN(C(C)C)C=C1C(=O)OC	-18	18	2	-12	7	/	/
CN(Cc1cn(C)nc1-c1ccc(Oc2ccccc2)cc1)C1CCOC1 (stereo unspecified)	-13	/	-1	-2	4	/	/
SMILES	KLF5 inh	APP 5UTR inh	Ba/F3 V617F tox	IEC-6 tox	BaF3 tox	BaF3 tox 2	JAK2V617F confrm
COc1ccc(-c2c(C)nn3c(N4CCC(C(=O)NCCN(C)C)CC4)cc(C)nc23)cc1OC	7	21	0	-5	3	/	/
CCCNC(=O)Cn1c(=O)oc2ccccc21	-33	-9	1	4	3	/	/
Nc1nc(CCl)nc(Nc2ccc3ccccc3c2)n1	-59	/	100*	47*	24	9	99*
Cc1[nH]c(=O)c(C(=O)/C=C/c2ccccc2F)c2c1CCCC2	-16	7	50*	4	17	18	96*
COC1(OC)C(/C=C/c2ccc(C)cc2)C(C#N)(C#N)C1(OC)OC (stereo unspecified)	-12	-2	37*	3	1	-1	50*
CCCNC(=O)c1nnsc1S(=O)c1ccc(Cl)cc1 (stereo unspecified)	5	94*	55*	14	-3	42*	99*
Cc1cc(NC(=O)COC(=O)C2CCC(=O)N2)c([N+](=O)[O-])cc1C (stereo unspecified)	-43	-6	-4	0	3	/	/
Fc1ccc(N2CCN(Cc3ccccn3)CC2)cc1	-11	-4	63*	-2	-1	-5	-7
COc1ccc(Cc2nc3ccc(C(=O)NC4CCOC4)cc3o2)cc1 (stereo unspecified)	-28	/	/	-4	/	/	/
CN(CCc1ccccc1)C1CCCN(S(=O)(=O)CC(F)(F)F)C1 (stereo unspecified)	-27	/	/	1	/	/	/
CCCn1c(C(O)c2ccc(OC)c(OC)c2)nc2ccccc21 (stereo unspecified)	-25	/	/	0	/	/	/
O=C(Nc1nncs1)c1cc2c(s1)CCC2	-93	-40	1	0	8	/	/
Cc1ccc(-n2ccc(=O)c(C(=O)Nc3ccc(S(=O)(=O)Nc4nccs4)cc3)n2)cc1	-16	/	/	5	/	/	/
CC(Sc1ncc(C(F)(F)F)cc1Cl)C(=O)NC(N)=O (stereo unspecified)	-25	-14	39*	0	3	0	-2
COc1ccc(-c2cc(-c3ccc(C)cc3)n[nH]2)c(O)c1	-255	/	/	-1	/	/	/
COc1ccc(N2CCc3c(C)nc4c(OC)cc(OC)cc4c32)c(OC)c1	-10	-4	48*	1	7	6	64*
Cc1ccccc1Nc1nc(N)nc(CCl)n1	-8	/	37*	14	-5	-3	9
N#Cc1ccc(/C=N/N=C(N)N)cc1	-17	-15	3	4	6	/	/
C=CCNC(=S)NNC(=O)c1cccn(Cc2ccc(Cl)cc2Cl)c1=O	-16	0	30*	-3	-3	-1	0
Nc1nc(=S)c2ncn(C3OC(CO)C(O)C3O)c2[nH]1 (stereo unspecified)	-27	/	45*	10	25	7	30*
CCn1c2ccccc2c2cc([N+](=O)[O-])ccc21	-11	-18	-2	-6	7	/	/
Cc1ccc(NS(=O)(=O)c2coc(C(N)=O)c2)cc1F	1	/	/	-1	/	/	/
Cc1ccc(-n2nnnc2SCC(=O)Nc2ncc(Cc3ccccc3Cl)s2)cc1	6	-14	-2	1	5	/	/

Assay outcomes deposited in PubChem BioAssay by several laboratories.
